These results are taken from PubChem BioAssay AID489028 (Sanford-Burnham Center for Chemical Genomics, 2010).

In all, about 10,000 compounds went through this assay and about 5,600 (56%) were called active. So high a share suggests a set chosen from earlier hits. The list is a sample of the results. Values without a mark were called inactive. No stated cut-off is given here; in the data, active means inhibition above about 40%; inactive means the rest.

In the assay the target is Protein Mdm4 (Homo sapiens) + E3 ubiquitin-protein ligase Mdm2 (Homo sapiens) (UniProt O15151+Q00987). The experiment in a line: inhibition of human Mdm2/MdmX pairing – luminescence, single concentration, confirmation (AID 489028). The following applies: Mdm2-MdmX binding, luminescent assay; at 8 µM; active compounds read high.
Chain of Protein Mdm4 (Homo sapiens) + E3 ubiquitin-protein ligase Mdm2 (Homo sapiens) (O15151 whole entry, looked up): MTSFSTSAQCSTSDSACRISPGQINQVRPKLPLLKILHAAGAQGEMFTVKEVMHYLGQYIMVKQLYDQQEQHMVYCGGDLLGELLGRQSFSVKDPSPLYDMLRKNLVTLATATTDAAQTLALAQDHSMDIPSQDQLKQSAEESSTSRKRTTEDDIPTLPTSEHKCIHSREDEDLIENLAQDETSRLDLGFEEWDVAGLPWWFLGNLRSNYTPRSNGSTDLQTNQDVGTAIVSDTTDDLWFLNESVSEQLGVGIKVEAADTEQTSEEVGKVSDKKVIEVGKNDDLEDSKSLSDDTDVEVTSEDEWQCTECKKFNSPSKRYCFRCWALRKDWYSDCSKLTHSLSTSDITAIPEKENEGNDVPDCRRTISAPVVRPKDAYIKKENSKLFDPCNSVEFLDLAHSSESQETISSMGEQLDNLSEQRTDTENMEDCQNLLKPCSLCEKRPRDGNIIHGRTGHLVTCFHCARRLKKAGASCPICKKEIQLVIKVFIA
Chain of Protein Mdm4 (Homo sapiens) + E3 ubiquitin-protein ligase Mdm2 (Homo sapiens) (Q00987 whole entry, looked up): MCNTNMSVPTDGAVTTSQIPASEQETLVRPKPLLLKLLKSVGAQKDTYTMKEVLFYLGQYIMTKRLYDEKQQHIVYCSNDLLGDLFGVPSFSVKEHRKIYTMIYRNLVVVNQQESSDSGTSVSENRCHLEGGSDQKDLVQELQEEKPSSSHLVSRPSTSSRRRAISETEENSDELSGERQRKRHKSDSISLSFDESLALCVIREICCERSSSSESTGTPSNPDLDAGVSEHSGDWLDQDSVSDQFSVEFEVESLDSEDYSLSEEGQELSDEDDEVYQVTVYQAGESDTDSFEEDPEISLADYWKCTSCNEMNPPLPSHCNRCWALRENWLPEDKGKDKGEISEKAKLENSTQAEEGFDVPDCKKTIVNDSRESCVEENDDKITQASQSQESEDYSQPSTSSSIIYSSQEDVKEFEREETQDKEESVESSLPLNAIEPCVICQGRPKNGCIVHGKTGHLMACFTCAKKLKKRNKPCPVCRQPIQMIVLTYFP
In general, inhibition refers to how much of the control response was suppressed. For `CC1(C)CCSC(/C=C/c2ccccc2)=N1`, the inhibition was 68% (active).

Take `Cc1cccn2c(=O)c3cc(C(=O)NCCN4CCOCC4)c(=N)n(Cc4cccnc4)c3nc12`: the inhibition was 49.2% (active).

For the molecule `C=CCN(CC=C)S(=O)(=O)c1ccc(C(=O)Nc2sc3c(c2C(N)=O)CCCCC3)cc1`, the inhibition is 10.8%.

With `O=[N+]([O-])c1cc(S(=O)(=O)Nc2cccc(Cl)c2)ccc1N=Nc1c(O)[nH]c2ccccc12`, the inhibition is 5.3%.

In the case of `O=C(CCn1c(=S)[nH]c2cc3c(cc2c1=O)OCO3)NCc1ccc(Cl)cc1`, the inhibition is 5.65%.

Take `Cc1cc2oc3ccc(NCCC4CCCN4C)cc3c(=O)c2cc1C` (stereo not drawn): the inhibition was 1.8%.

`Cc1nc(SCC(=O)Nc2cc(C)on2)c2c(C)c(C)sc2n1`: the inhibition was 27.6%.

Turning to `CCN1C(=O)c2cccc3c(S(=O)(=O)Nc4ccccc4O)ccc1c23`, the inhibition is 39%.

Regarding `CCCc1nc(NCc2ccc3c(c2)OCO3)c2nnn(Cc3ccccc3Cl)c2n1`, the inhibition was 62% (active).

For the molecule `N=c1c2c(-c3ccccc3)c(-c3ccccc3)n(Cc3ccccc3)c2ncn1CCCO`, the inhibition was 62.9% (active).

For the molecule `Cc1nnc(NC(=O)Nc2ccc(Cl)c(Cl)c2)s1`, the inhibition is 86.5% (active).

For the molecule `Nc1nc(CC(=O)CSc2ccc(Cl)cc2)nc(Nc2ccc(F)cc2)n1`, the inhibition is 71% (active).

With `COc1ccc(C(C[N+](=O)[O-])n2nc(C)cc2C)cc1` (stereo not drawn), the inhibition is 9.85%.

`Cc1ccc(-c2csc(NC3OC(=O)c4ccccc43)n2)cc1` (stereo not drawn): the inhibition is 76% (active).

`CC1(C)CC(N2CCN(C(c3ccccc3)c3ccccc3)CC2)=CC(=[N+]2CCCCC2)C1`: the inhibition is 89.8% (active).

`C/C(=N\NC(=O)c1ccccc1F)c1ccccn1`: the inhibition is 41.9% (active).

With `Nc1ccc(C(=O)Nc2ccccc2N)cc1`, the inhibition was 6.25%.

Turning to `COc1cc(NC(=O)c2cncc(-c3ccc(C#N)cc3)c2)cc(C(=O)Nc2cccc(C(F)(F)F)c2)c1`, the inhibition is 55.5% (active).

For `CCOC(=O)c1ccc(NC(=O)c2c(NCc3ccccc3)[nH]c(=O)[nH]c2=O)cc1`, the inhibition was 12.4%.

`Cc1c(Cl)c([N+](=O)[O-])nn1Cc1ccc(C(=O)N/N=C\c2cc(Cl)ccc2O)o1`: the inhibition was 75% (active).

Consider `COc1ccc(-c2cc(C(F)(F)F)nc(S(C)(=O)=O)n2)cc1OC`, for which the inhibition was 56.1% (active).

As for `COc1cc(SC)ccc1C(=O)Nc1nc(C)cs1`, the inhibition is 57.5% (active).

As for `Cc1ccccc1NC(=O)CSc1nc2ccc(Nc3nc(N4CCOCC4)nc(N4CCOCC4)n3)cc2s1`, the inhibition is 35.7%.

`COc1ccc2[nH]c(=O)c(CN(Cc3cccnc3)S(=O)(=O)c3ccccc3F)cc2c1`: the inhibition was 57.4% (active).

With `CCOc1ccc(-c2cc(C(=O)N/N=C/c3ccc(O)cc3)c3ccccc3n2)cc1`, the inhibition is 76.8% (active).

With `CN(c1ccc2nc3ccccc3c(=O)n2n1)C1CCCCC1`, the inhibition was 89.9% (active).

Consider `COc1cccc2cc(C(N)=O)/c(=N\NC(=O)c3ccccc3)oc12`, for which the inhibition was 44% (active).

For the molecule `O=C(/C=C/c1ccc(Cl)c([N+](=O)[O-])c1)c1ccc(O)cc1`, the inhibition was 85.4% (active).

Turning to `c1ccc2c(c1)C(=NC1CCCCC1)NC2=NC1CCCCC1`, the inhibition was 53.5% (active).

As to `Cc1cccc(CN2CCC(CNC(=O)Nc3ccc(F)c(Cl)c3)CC2)c1`, the inhibition was 36%.

As to `Cc1ccc(C(=O)Nc2sc(Cc3ccc4c(c3)OCO4)c(C)c2C(N)=O)cc1`, the inhibition was 40%.

Consider `Oc1ccccc1C1=NN(c2ccccc2)C(c2ccccc2)C1` (stereo not drawn), for which the inhibition was 8.55%.

`O=C(Nc1nc2ccc([N+](=O)[O-])cc2s1)c1ccc(S(=O)(=O)N2CCCc3ccccc32)cc1`: the inhibition was 88.2% (active).

Consider `COc1ccc(C2CC(c3ccccc3)=NN2C(=O)c2ccc(Cl)c([N+](=O)[O-])c2)cc1` (stereo not drawn), for which the inhibition was 46.1% (active).

For `Oc1c(Cl)cc(Cl)c(Cl)c1Cc1c(O)c(Cl)cc(Cl)c1Cl`, the inhibition is 90.5% (active).

For `O=C(Cc1csc(Nc2nc(=S)[nH]c3ccccc23)n1)NCCCN1CCN(c2cccc(Cl)c2)CC1`, the inhibition was 5%.

In the case of `CC(=O)Nc1ccc(NC(=O)C2CCCN(S(=O)(=O)c3ccc(Cl)cc3)C2)cc1` (stereo not drawn), the inhibition was 3.65%.

Regarding `CC1=C(C)CC(C(=O)NNC(=O)c2ccccc2O)C(C(=O)O)C1` (stereo not drawn), the inhibition was 38.8%.

Take `Cc1cc(C)cc(NC(=O)Cn2cnc3c(nnn3Cc3ccc(F)cc3)c2=O)c1`: the inhibition is 27.3%.

On to `FC(F)(F)c1ccc(CN2C[C@@H]3C(c4ccccc4)C4(c5ccccc5)CC3(C4)[C@H]2c2ccccc2)cc1` (stereo partly drawn), for which the inhibition is 94.5% (active).

For `O=C(N/N=C/c1sc(N2CCCCC2)nc1-c1cccs1)c1cccnc1`, the inhibition was 25.3%.

Consider `CCCCN(CCCC)CCC(O)c1cc2c(Cl)cc(Cl)cc2c2cc(C(F)(F)F)ccc12` (stereo not drawn), for which the inhibition is 21.1%.

Consider `Nc1nonc1-n1nnc(C(=O)N/N=C/c2ccccc2O)c1CN1CCCC1`, for which the inhibition was 33.8%.

Consider `COc1cccc(CNC(=O)Cc2csc(Nc3nc(=S)[nH]c4ccccc34)n2)c1`, for which the inhibition was 15.8%.

As to `Cc1ccc(C(=O)NNC(=O)c2cc3cc4ccccc4nc3s2)cc1`, the inhibition was 26.1%.

For the molecule `C=CCC[C@@H](Cc1ccc(F)cc1)C(=O)O[C@H](CNC(=O)[C@H](CC=C)CC(=O)N(CCO)Cc1ccccc1)c1ccccc1`, the inhibition was 12.4%.

For the molecule `Cc1ccc(-n2[nH]c(C)c(/C=N/NC(=O)c3cccc([N+](=O)[O-])c3)c2=O)cc1C`, the inhibition was 82.2% (active).

For `Cc1cc(CNC(=O)c2cccc([N+](=O)[O-])c2)c2ccccc2n1`, the inhibition was 58.7% (active).

Regarding `Cc1ccc(-c2nnc(-c3ccc(NC(=O)c4cccs4)cc3)o2)cc1`, the inhibition was 20.9%.

As to `COc1ccc(Nc2ncnc3ccc(Br)cc23)c(OC)c1`, the inhibition was 74% (active).

Take `CCN(CC)c1ccc(/C=N/Nc2nc(C)cc(C)n2)c(O)c1`: the inhibition was 53% (active).

As for `O=C(Nc1ccc2c(c1)OCCO2)C1CCCC1`, the inhibition is 69.3% (active).

`COc1cc(/C=C2\Oc3ccc(C#Cc4ccc(O)cc4)cc3C2=O)cc(OC)c1`: the inhibition was 33.2%.
